About 320 (3.2%) of roughly 10,000 compounds were called active. Rule as the data show it: active = CPE inhibition mostly above about 9.1% (no sharp cut-off); inactive = mostly below about 7.2%. Only a selection was taken, and actives are over-represented in it overall.

The assay can be described thus: Dengue virus cytopathic effect inhibitors, cell-based, CPE readout, HTS (AID 540333). The note with it: Dengue virus CPE inhibition in host cells, at 20 µM; stronger effect = higher value.
On to `CCOC(=O)c1c(CSc2ccc(C)cc2)oc2ccc(O)cc12`, for which the CPE inhibition is 20.7% (active).

On to `COC(=O)C1=C(C)N(Cc2ccccc2)C(=O)N[C@H]1c1cccc(F)c1`, for which the CPE inhibition was 0.125% (inactive).

Take `Cc1nn(-c2ccccc2)c(C)c1/C=N/NC(=O)CSc1nnc(SCc2cccc3ccccc23)s1`: the CPE inhibition is 4.67% (inactive).

Regarding `COc1cc(C(=O)Nc2nc(-c3ccc(Cl)cc3)c(C)s2)ccc1OCC(=O)Nc1ccc(F)cc1`, the CPE inhibition was 6.33% (inactive).

In the case of `CSc1n[nH]c2nc3c(c(=O)n12)C1(CCCC1)Cc1ccccc1-3`, the CPE inhibition entry is “inactive”.

For the compound `C=CCOC(=O)C1=C[C@@H](c2coc3ccccc3c2=O)C[C@@H](OCCCCO)O1`, the CPE inhibition result was “inactive”.

Regarding `COc1ccc(N=C2SC(CC(=O)Nc3ccccc3F)C(=O)N2Cc2ccco2)cc1` (stereo not given), the CPE inhibition is 0.295% (inactive).

`Cc1ccccc1-n1c(C)nnc1SCC(=O)NC1CCCc2ccccc21` (stereo not given): the CPE inhibition was 0.065% (inactive).

`CCCCN1CC(=O)N2[C@H](c3ccc(OC)cc3)[C@@H]3C(=O)N(CC)C(=O)[C@@H]3[C@]2(C)C1=O`: the CPE inhibition result is “inactive”.

With `O=C1CC(c2ccc(Cl)cc2)SC(N(c2ccccc2)c2ccccc2)=N1` (stereo not given), the CPE inhibition is 23.9% (active).

For `COc1ccc(CCC(=O)OCC(=O)Nc2ccc(C)c(S(=O)(=O)N(C)C)c2)cc1`, the CPE inhibition is 0.745% (inactive).

On to `O=S(=O)(Nc1ccc2ccccc2c1)c1ccccc1`, for which the CPE inhibition entry is “inactive”.

Take `N#Cc1ccc(NC(=O)CCc2nc3ccccc3s2)cc1`: the CPE inhibition entry is “inactive”.

As for `COc1ccc(NC(=O)CCCC2CCCCC2)cc1S(=O)(=O)N1CCCCC1`, the CPE inhibition was 0.425% (inactive).

Take `C/C(=N\NC(=O)c1ccccc1-n1cccc1)C1CC1`: the CPE inhibition was 0.14% (inactive).

For the compound `O=C(COC(=O)c1ccccc1C(=O)c1ccc(Cl)cc1)NCCc1ccccc1`, the CPE inhibition was 5.59% (inactive).

Take `COc1cc(NC(=O)CN2C(=O)C(c3ccccc3)=NC23CCCCCC3)cc(OC)c1`: the CPE inhibition was 14% (active).

Consider `COC(=O)N1[C@H](C)C=C[C@]1(Cc1ccccc1)C(=O)NCCCNc1ncc(C(F)(F)F)cc1Cl`, for which the CPE inhibition was 9.39% (active).

For the compound `CC(C)CC(=O)NC(c1ccccc1Cl)c1c(O)ccc2ccccc12` (stereo not given), the CPE inhibition is 69% (active).

As for `Cn1c2ccccc2c(=O)c2c(=O)n(C3CCCCC3)c(-c3ccco3)nc21`, the CPE inhibition is 10.4% (inactive).

In the case of `COc1ccc(N(CC(=O)Nc2cccc([N+](=O)[O-])c2C)S(C)(=O)=O)cc1OC`, the CPE inhibition entry was “inactive”.

As for `COC(=O)C1=NN[C@H](C(=O)OC(C)(C)C)[C@H]1c1ccccc1`, the CPE inhibition result is “inactive”.

Consider `CCN(CC)S(=O)(=O)c1cc(NC(=O)COc2ccc(C#N)cc2OC)ccc1C`, for which the CPE inhibition entry was “inactive”.

`CC(C)CC1Nc2ncnc(N3CCN(c4ccccn4)CC3)c2N(Cc2ccc(Cl)cc2)C1=O` (stereo not given): the CPE inhibition was 9.66% (active).

Regarding `CSc1ccc(/C=C/C(=O)c2ccc(O)cc2)cc1`, the CPE inhibition entry was “inactive”.

Values taken from PubChem BioAssay AID540333 (Southern Research Specialized Biocontainment Screening …, 2011).
